# Assay results taken from the supplement of paper PMC6555819.
# Test system: PPARg homodimer (NR concentration 180 nM)
# Experiment: PBM binding z-score (relative to random genomic background probes); higher = stronger binding; sequences stand for … in GC…GCGATTGACAGCGTAGAATGAAGG
# Summary of the method: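 Random background probes are the reference for binding z-scores. These scores derive from regression-normalized fluorescence on custom Agilent 4×180K protein-binding microarrays incubated 1 h with ligand-free nuclear receptor dimers. Binding was detected with antibodies against each partner (one per run).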
row,Sequence,PBM binding z-score
1,ATCTCTAGGTGAAGTTCAGTGAAAGATCGATAGA,0.329
2,CCGACTGGGGCAGAAAGTTTACCATACCATCCGG,0.00802
3,ACAGACAGGTGATGAAGGTAACTAAGGCTATCAT,0.053
4,GCATGTAGATCAAGGTTAAGAAAGACTAAGCTAA,-0.173
5,TCTTGTAGATCAACAGGAGGTCAAGAAAGATCGA,1.8
6,CTTGCTAGGTCAATGGTCAGCTAAAGCAGCTCGC,0.936
7,TCGAGTAGGTTCGTCGGGGCATTCAGCCAACATA,-0.174
8,ATCTCTGGGTAACAAGTTCAGTGAAAGAGAGGAC,1.27
9,TAGCCCAGGTCAGATCGGGCCAGTATACGCTATA,-0.165
10,TGTCAAAGTTCAATGGTAACGTAAGTATCCACAC,2.42
11,CGAACGAGGGCATGAGTTGATAGCAAATGCCGAT,-0.0859
12,CGTCCAAGGTCATAGGAGGTCAGGGAAGACAGAT,5.03
13,GCTGCTTGGTCAACTGATGGTCAGCTAAAGCTCG,-0.674
14,ATCTCTAGGAAACCAAGTTCAGTGAATGCCGAAC,0.854
15,CCTGCTAGGTCATGGTCATCTAATCTACAGTATG,1.51
16,TAGCCTATGTCATTGGGCCAGTATAGTACGCATC,-0.0273
17,CGAACTAGGTCAGAACAGGACACTGAAGGATGAT,0.688
18,GCTCGGAGGACAAGGTCAGATCTTTGTCCGTAGA,0.86
19,AGAATGAGGTTATTACGATCAGGGAATTGCGGTC,0.902
20,TCATATACGTAAAAGGTGAAAGTCGGTGTGGTAA,1.84

row,Sequence,PBM binding z-score
1,CCTAGTGGGCCACGAAAGGTCATTGATTCAGTGA,2.95
2,TCTTGTAGTTCAATAGAGGTTAAGAAAGTGCGCT,1.14
3,ACAGACAGGTGATAAAGGTAACTCAGGCTATCAT,0.207
4,CCTACTGGGTCATCAGGTCATTGATATCAACGTT,3.28
5,TCATCTAGGTAAAAGGTGAAAGTCGGTGTGGTAA,2.69
6,CAGCCTAGGTCAGGCCCAGTATAGGAGGAACGTT,0.325
7,AATACAGGGTCATCGTAAGCCAGAGTACGCACAG,1.65
8,CCTACTGGGCCACGAACGGTCATTGATTCAGTGA,0.254
9,GCGACTTGGGCAAAGCAGGTTACCATAAGGTTGG,-0.641
10,TCTAGTAGGTTAGTCGGGGCATTCAGCCAACATA,1.41
11,AGAACGAGGGCACGCTCAGTTGATAGCAGAGTAG,0.0615
12,CGTACTAGGTCATTGACAGGACAGTGAATAGTAA,3.05
13,ATCGAAAGGTCGAGGTGAGCATAGAGAAAGGGAA,1.39
14,TCATATAGGTAAAGGTGCAAGTCGAACGATATGA,0.555
15,TCTAGTTGGTCACGGAGGTCACTCACGACGGGTA,2.5
16,GCGACTGGGGCATAAGCAGGTTACCATAACTTAA,0.497
17,AATACAGGCTCATCGTAGGCCAGAGTACGCACAG,-0.257
18,CGTACAAGGTCAGCAGGTCAGTGAAAGCGACGTG,3.51
19,ACAGACAGGTGAGTGAAGGGAACTCAGCTGGACG,-0.397
20,CCTACTGGGCCAAAAAGGTCCTTGATGCCGATAA,-0.196
